# LDHA inh – qHTS assay for inhibitors of human lactate dehydrogenase. L-lactate dehydrogenase A chain (Homo sapiens), P00338. purified LDHA, NADH/diaphorase-resazurin fluorescence; active compounds read low. activity change, % (values are at about 110 or 230 µM). 0.15% of 480,000 active; in the data active = activity change below about -30%; inconclusive = mostly about -25% to -30%;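 note: plate controls were DMSO wells for no effect and wells without enzyme for full effect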
#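 Remaining NADH was detected by diaphorase (0.133 mg/mL) converting 37 µM resazurin to fluorescent resorufin, read at 0 and 20 minutes. The preceding 5-minute room-temperature reaction used 2 nM LDHA, 0.2 mM sodium pyruvate and 0.06 mM NADH at pH 7.4.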
# ALOX12 inh – Primary qHTS assay for inhibitors of human arachidonate 12S-lipoxygenase (ALOX12): Round 2 | Polyunsaturated fatty acid lipoxygenase ALOX12 (Homo sapiens), P18054 | 1.1% of 580,000 active | purified 12hLO, xylenol orange hydroperoxide absorbance | Potency, µM (titrated, usually from 108 µM), for inactives: at the top dose activity change, negative = inhibition, hits mostly inhibitors; active = well fitted inhibition curve with a large enough effect; inconclusive = small, poorly fitted or top-dose-only effect, or another doubt; inactive = no such curve, though single readings can be large or run the other way; note: potency is the fitted concentration of half-maximal effect; % is set by controls: 0 for no effect and ±100 for the full control effect
#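 Purified human 12hLO (150 nM final) in 25 mM Hepes, 0.01% Triton X-100, pH 7.0 was preincubated 15 min at room temperature with compound. Then 40 uM arachidonic acid was added, 30 min. Hydroperoxide was read by Fe-XO absorbance ratio 573/405 nm.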
# BCR signal inh – qHTS Assay to Find Inhibitors of Chronic Active B-Cell Receptor Signaling. AID 493014, 2011. Potency, µM (titrated, usually from 46.1 µM), for the others: at the highest dose activity change, negative = inhibition, usual class: inhibitors. 0.05% of 340,000 active. ABC-DLBCL IkBa-CBG/CBR reporter, luminescence ratio, 4 h; active = well fitted inhibition curve with a large enough effect in the signal ratio, with a control signal flat, not every such curve was filed as active; inconclusive = small, poorly fitted or top-dose-only effect, or effect the other way, or a change in a side signal; the % refers to the signal ratio;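 note: potency is the fitted concentration of half-maximal effect; plate controls were basal doxycycline-induced cells for no effect and cells given 10 µM MG132 for full effect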
#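 TMD8 human ABC-DLBCL cells with doxycycline-inducible IκBα–green luciferase fusion and unfused red luciferase, in 0.5% FBS medium; compounds up to 46 uM, 4 h at 37C. Green/red luminescence ratio, filter-overlap corrected, fitted to concentration-response curves.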
# KCNH2 3.1 block – qHTS for Inhibitors of KCHN2 3.1: Mutant qHTS. Potassium voltage-gated channel subfamily H member 2, brain isoform KCNH2 3.1 (human). U2OS KCNH2 3.1, thallium flux FluxOr; active compounds read low. activity change, % (tested at about 1.8 µM). 0.95% of 340,000 active. AID 720553, 2013;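 active = maximum activity change below -70%; inconclusive = maximum activity change from -70% to -50%; inactive = maximum activity change above -50%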;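 note: thallium influx rate constant from kinetic fluorescence after stimulation buffer; % is set by controls: 0 for no effect and ±100 for the full control effect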
#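 Virally transduced U2OS (3.1 isoform, 4 h infection in dark at RT) → overnight 37 C → FluxOr + Red40 in HBSS/HEPES, 45 min → stimulation buffer, 2 min kinetic read → rate constant vs DMSO controls.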
# KCNH2 WT inh – qHTS for Inhibitors of KCHN2 3.1: Wildtype qHTS; U2OS, BacMam KCNH2, thallium flux FluxOr; active compounds read low; activity change, % at 1.84 µM; Voltage-gated inwardly rectifying potassium channel KCNH2 (Homo sapiens), Q12809; 0.37% of 340,000 active;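 active = maximum activity change below -70%; inconclusive = maximum activity change between -70% and -50%; inactive = maximum activity change above -50%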; note: % is set by controls: 0 for no effect and ±100 for the full control effect
#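 U2OS cells were transduced with wild-type KCNH2 virus (2.03 x 10^8 / mL) for 4 h at room temperature, then cultured overnight at 37 C. Thallium flux was read with FluxOr dye. Rate constants were normalized to DMSO controls.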
# ClpP mod – qHTS Assay for Activators of ClpP; AID 651965, 2013; ATP-dependent Clp protease proteolytic subunit (Bacillus subtilis (strain 168)), P80244; 1.9% of 340,000 active; purified B. subtilis ClpP, FRET peptide cleavage, 20 min; Potency, µM (doses to about 57.5 µM), without a hit: top-dose activity change, negative = active; active = well fitted falling curve with a large enough effect; inconclusive = small, poorly fitted or top-dose-only effect; inactive = no such curve, though single readings can be large or run the other way; note: potency is the fitted concentration of half-maximal effect; the source files actives as falling curves though it sought activators and does not explain the sign; nearly all actives have a fitted effect of over 65% in size
#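 ClpP 10 microg/mL final, pH 8 Tris/KCl buffer with BSA, glycerol, Tween-20; compound pinned in; FRET-FV substrate; RT 20 min; Ex320/Em430; ΔFRET vs ADEP 5.8 microM, DMSO, no enzyme.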
# Active calls of the source: *; ? = inconclusive; . = no result given; ! = a repeat was not active. This is a sample that favours compounds with a hit; in the whole collection about 3% have one here.
SMILES,LDHA inh,ALOX12 inh,BCR signal inh,KCNH2 3.1 block,KCNH2 WT inh,ClpP mod
Cc1ccc(-c2csc(/C=C/c3cccc(O)c3)n2)cc1,7.0,7.08µM*,.,.,.,.
CCC(CC)NC(=O)COC(=O)c1ccc2ccccc2n1,1.7,6.31µM*,.,.,.,.
CCC1(CC)SCCNC1=O,-3.8,-23.5%,.,-1.4,-281.9*,-0.2%
COc1ccc2nc(Nc3nc4cc5c(cc4s3)OCO5)sc2c1,-8.5,-2.3%,?,-6.3,-6.7,12.6µM*
CCN1CCN(c2cc(C)c3cc(NC(=O)c4cncc(Br)c4)ccc3n2)CC1,-3.5,-11.8%,?,-22.8,2.1,20µM*
N#Cc1c(C(F)(F)F)cc(-c2ccco2)nc1SCc1ccncc1,7.7,-14.5%,?,3.5,-4.2,25.1µM*
N#Cc1c(SCC(=O)NCCc2ccccc2)nc(N2CCOCC2)c2c1CCCC2,-30.8*,-19.7%,.,.,.,.
CCc1c(C)sc(NC(=O)c2ccc(Cl)cc2Cl)c1C#N,2.8,?,.,.,.,.
CC(=O)Nc1cc(-c2ccccc2N(C)C)cn2c(-c3ccc(S(C)(=O)=O)cc3)cnc12,-1.1,-14.5%,.,.,.,4.0%
Cc1c(N/N=C(\C#N)C(=O)c2ccc(Cl)cc2)c(=O)n(-c2ccccc2)n1C,-6.9,8.91µM*,?,12.8,-1.1,-2.6%
CCCN(CCC)S(=O)(=O)c1ccc(C(=O)OCCN2C(=O)c3cccc4c(N5CCOCC5)ccc(c34)C2=O)cc1,-16.0,.,1.5%,-37.7,-12.2,22.4µM*
COCCn1ccc2ccc(C(=O)NC3CCCc4c3[nH]c3ccccc43)cc21 (stereo not given),.,39.8µM*,.,.,.,.
O=C(NC1CC2CCCC(C1)N2Cc1ccccc1)c1ccc([N+](=O)[O-])cc1 (stereo not given),-1.2,-13.6%,-1.1%,-80.2*,-14.6,0.6%
OC(CNCC(c1ccco1)N1CCCCC1)c1ccccc1 (stereo not given),-30.6*,?,5.0%,-9.5,4.7,-1.2%
CCOC(=O)Nc1cccc(N2CCn3c(nc4ccccc43)C2)c1,18.3,-2.8%,.,.,.,.
CC(=O)c1ccc(Nc2c3c(nc4ccccc24)CCCC3)cc1,-3.1,2.1%,?,-9.8,-76.7*,-18.1%
CCOC(=O)N1CCN(C(=S)NC(=O)c2ccc(F)c(F)c2)CC1,0.4,-13.2%,-12.8%,2.5,0.2,28.2µM*
CSc1nc(N)c2c(n1)NC1=C(C(=O)CC(C)(C)C1)C2c1cccnc1 (stereo not given),2.1,-23.0%,.,.,.,.
CCC(C)Sc1cccc(-c2nc3cc(C)ccn3c2NC2CCCCC2)c1 (stereo not given),1.9,?,1.9%,-16.8,-0.9,14.1µM*!
CCc1nc2c(c(-c3ccc(O)cc3)n1)CN(Cc1ccc(OC(F)(F)F)cc1)CC2,.,25.6%,.,.,.,.
CCOc1ccccc1CNC(=O)c1ccc(N2Cc3ccccc3Oc3ncccc32)s1,4.4,-8.2%,.,.,.,?
CS(=O)(=O)NNc1ccc(S(N)(=O)=O)cc1[N+](=O)[O-],16.1,-32.8%,.,.,.,.
COc1ccc2[nH]c(C)c(CCNC(=O)c3cc4ccccc4oc3=O)c2c1,0.2,?,.,.,.,.
CCCOc1c(CN)cccc1OC,-3.9,?,.,.,.,.
O=C(Nc1cccc(-c2cn3cccnc3n2)c1)c1ccco1,9.9,0.9%,?,-3.4,-4.6,-3.6%

# Bioassay records (PubChem BioAssay)
